# Measured values as given in the supplement of paper PMC12532568.
# Structures can show the parent of a compound that is named as a salt.
# Tested on: Danio rerio larvae Tg(actc1b:ZsGreen-LC3), 3 dpf
# Assay: LC3 puncta relative area vs vehicle, with NH4Cl (autophagic flux) (log2 fold change); higher = more autophagy
# Details: 10 µM; treatment time 16 h; NH4Cl: + 100 mM, 4 h
# Method: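 Transgenic Tg(actc1b:ZsGreen-map1lc3) zebrafish larvae (2 dpf) were treated for 16 h with Tocris library compounds at 10 µM (n = 12 larvae per compound). Skeletal-muscle LC3 puncta area relative to body area was measured by high-content confocal imaging before and after 4 h of 100 mM NH4Cl (autophagic flux), normalised to vehicle (DMSO), and reported as log2 fold change.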
row,Structure (SMILES),LC3 puncta (log2)
1,OC1CCCCC1N1CCC(c2ccccc2)CC1 (configuration not stated) [(?)-Vesamicol hydrochloride],0.751
2,"CN(C(=O)Cc1ccc(Cl)c(Cl)c1)[C@H](CN1CCCC1)c1ccccc1 [ICI 199,441 hydrochloride]",0.486
3,"c1ccc(C2CNCc3ccccc32)cc1 (configuration not stated) [4-Phenyl-1,2,3,4-tetrahydroisoquinoline hydrochloride]",0.39
4,NC(C(=O)O)c1nn[nH]n1 (racemic) [(RS)-(Tetrazol-5-yl)glycine],0.357
5,c1ccc2sc(C3(N4CCCCC4)CCCCC3)cc2c1 [BTCP maleate],0.575
6,COc1ccc(C(=O)N2CCCC2=O)cc1 [Aniracetam],0.0699
7,S=C(NC1CCCCC1)N1CCC(c2cnc[nH]2)CC1 [Thioperamide],0.48
8,CC(C)[C@@]1(NC(=O)[C@@H]2C[C@@H]3c4cccc5[nH]cc(c45)C[C@H]3N(C)C2)O[C@@]2(O)[C@@H]3CCCN3C(=O)[C@H](Cc3ccccc3)N2C1=O [Dihydroergocristine mesylate],0.198
9,O=C1CCCN1CC#CCN1CCCC1 [Oxotremorine sesquifumarate],0.192
10,Fc1ccc(C(OCCN2CCN(CCCc3ccccc3)CC2)c2ccc(F)cc2)cc1,0.781
11,c1ccc2c(c1)[I+]c1ccccc1-2 [Diphenyleneiodonium chloride],0.545
12,"c1ccc(CC(c2ccccc2)N2CCCCC2)cc1 (configuration not stated) [(?)-1-(1,2-Diphenylethyl)piperidine maleate]",0.216
13,CCCN(C/C=C/I)C1CCc2ccc(O)cc2C1 (configuration not stated) [7-Hydroxy-PIPAT maleate],0.264
14,C=C(C)[C@H]1CN[C@H](C(=O)O)[C@H]1CC(=O)O [Kainic acid],0.23
15,CN1[C@@H]2CC[C@H]1C[C@@H](OC(=O)c1cc(Cl)cc(Cl)c1)C2,0.686
16,CS(=O)(=O)Nc1ccc(Cc2noc(-c3ccc4[nH]cc(CCN)c4c3)n2)cc1,0.382
17,N=C(NCc1ccc(Cl)cc1)SCCCc1c[nH]cn1 [Clobenpropit dihydrobromide],0.922
18,CC(C)C[C@H]1C(=O)N2CCC[C@H]2[C@]2(O)O[C@](NC(=O)[C@@H]3C=C4c5cccc6[nH]c(Br)c(c56)C[C@H]4N(C)C3)(C(C)C)C(=O)N12 [Bromocriptine mesylate],0.623
19,CC(=O)NCCc1c[nH]c2ccccc12 [N-Acetyltryptamine],0.0329
20,Cc1ccc(C[N+](C)(C)C)o1 [5-Methylfurmethiodide],0.316
21,CC(C(=O)OC1CC2CCC(C1)N2C)c1ccc(Br)cc1 (configuration not stated) [PG-9 maleate],0.169
22,Oc1ccc2c3c1O[C@H]1c4c(c5ccccc5n4Cc4ccccc4)C[C@@]4(O)C(C2)N(CC2CC2)CC[C@]314 [N-Benzylnaltrindole hydrochloride],0.945
23,CCCN(CCC)[C@@H]1CCc2c(OC)cccc2[C@@H]1C [(+)-UH 232 maleate],0.738
24,O=C(O)/C=C/CO [trans-4-Hydroxycrotonic acid],0.0547
25,COc1ccc(CNC(=O)/C=C/c2ccc3[nH]cc(CCN(C)C)c3c2)cc1,0.115
26,CC(CN)CC(=O)O (configuration not stated) [3-Methyl-GABA],0.425
27,O=C(Cc1ccc(Cl)c(Cl)c1)N1CCCCC1CN1CCCC1 (configuration not stated),0.493
